Measles CPE – protection of cells from measles virus. Measles virus-infected cells, CPE protection, absorbance. protection (pct of control), % at 4 µM. 140,000 tested, 1.5% active. AID 841; in the data active = protection mostly above about 24%, no sharp cut-off; inactive = mostly below about 26%
CYP2C9 inh – inhibitors of human CYP2C9. P11712. CYP2C9 Supersomes, luciferin-H conversion, luminescence. inhibition, % at 5 µM. 96,000 tested, 20% active. AID 777;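 active = blocking of liver enzyme CYP2C9 beyond about 50% at 5 µM, limit read from the data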
Target sequence (P11712 whole entry, looked up): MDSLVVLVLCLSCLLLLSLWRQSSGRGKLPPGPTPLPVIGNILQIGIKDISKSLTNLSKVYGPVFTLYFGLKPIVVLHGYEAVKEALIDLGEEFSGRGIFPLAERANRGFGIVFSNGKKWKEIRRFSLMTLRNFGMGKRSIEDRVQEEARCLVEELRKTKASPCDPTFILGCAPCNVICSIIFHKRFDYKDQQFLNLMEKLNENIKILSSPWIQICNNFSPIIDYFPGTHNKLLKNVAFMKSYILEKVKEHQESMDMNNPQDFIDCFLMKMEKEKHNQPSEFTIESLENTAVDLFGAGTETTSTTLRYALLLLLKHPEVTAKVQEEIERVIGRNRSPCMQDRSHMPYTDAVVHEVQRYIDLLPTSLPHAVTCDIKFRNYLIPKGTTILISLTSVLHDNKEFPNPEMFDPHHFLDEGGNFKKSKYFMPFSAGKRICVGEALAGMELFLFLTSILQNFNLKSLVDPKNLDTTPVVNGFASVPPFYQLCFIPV
CYP2C19 act – activators of human cytochrome P450 2C19; recombinant CYP2C19, luciferin-H EGE luminescence; active compounds read high; 0 = fully inhibited enzyme, 1 = untreated enzyme; activation factor at 5 µM; 96,000 tested, under 10 active;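 active = activation factor of at least 2 at 5 µM in the primary screen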
CYP2C19 inhib – inhibitors of human CYP2C19; P33261; CYP2C19 Supersomes, luciferin-H EGE luminescence, 30 min; inhibition, % at 5 µM; 96,000 tested, 21% active; AID 778;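 active = CYP2C19 inhibition above a set limit at 5 µM in the primary screen, cut at about 50% in these data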
CYP2C9 act – activators of human CYP2C9; P11712; recombinant CYP2C9, luciferin-H conversion, luminescence; active compounds read high; factor 1 = untreated enzyme, 0 = blocked; activation factor at 5 µM; 96,000 tested, 1.4% active; AID 1024;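 active = activation factor of 2 or more for CYP2C9 at a 5 µM dose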
Of the large screens only hits and unclear results are named; the others gave an inactive call. A selection: hits, their analogues and other compounds. The true share with any hit is near 22%.

CN(C(=O)c1ccncc1)c1nnc(-c2ccncc2)s1	CYP2C9 inh 93.6, CYP2C19 inhib 96.2
CN(CC(=O)NC1CCCCCC1)S(=O)(=O)c1ccccc1	none
Cc1nc(Nc2ccc3c(c2)OCCO3)c2oc3ccccc3c2n1	CYP2C9 inh 75.7, CYP2C19 inhib 85.1
Cn1cc(CC(=O)Nc2cccc(C#N)c2)c2ccccc21	CYP2C9 act 3.1
COc1ccc(-c2nc(-c3cccs3)c(-c3cccs3)[nH]2)cc1O	CYP2C9 inh 96, CYP2C19 inhib 88
CC(=O)Nc1c(O)n(C)c2ccccc12	none
Cc1nn(-c2ccccc2)c(Cl)c1/C=N/Nc1ccc(Cl)c(C(=O)O)c1	none (no result: CYP2C9 inh, CYP2C19 act, CYP2C19 inhib, CYP2C9 act)
Nc1nonc1-c1noc(CCCCCN2C(=O)c3ccccc3C2=O)n1	none
C=CCN(CC=C)S(=O)(=O)c1ccc(NC(=S)NC(=O)Cc2ccc(OC)cc2)cc1	CYP2C9 inh 72.3
CC1CC(C)(C)CC2(C1)NC(=O)N(CC(=O)NC1CCCc3ccccc31)C2=O (configuration not stated)	none (no result: CYP2C9 inh, CYP2C19 act, CYP2C19 inhib, CYP2C9 act)
COc1ccc(CN(C(=O)CSc2nnc(-c3c[nH]c4ccccc34)o2)c2ccc(F)cc2)cc1OC	none (no result: CYP2C9 inh, CYP2C19 act, CYP2C19 inhib, CYP2C9 act)
O=C(c1ccccc1[N+](=O)[O-])N1CCN(Cc2ccc3c(c2)OCO3)CC1	none (no result: CYP2C9 inh, CYP2C19 act, CYP2C19 inhib, CYP2C9 act)
N#Cc1nc(-c2ccccc2F)oc1NCc1cccc2c1OCO2	CYP2C9 inh 86
c1ccc(-n2ncc3c(N4CCN(CCOc5cccc6ccccc56)CC4)ncnc32)cc1	CYP2C9 inh 76
Cc1nc(-c2cccc(S(=O)(=O)N3CCCC(C)C3)c2)cs1 (configuration not stated)	none
O=c1c(-c2ccc(O)cc2)coc2cc(OC3OC(CO)C(O)C(O)C3O)ccc12 (configuration not stated)	none (no result: CYP2C9 inh, CYP2C19 act, CYP2C19 inhib, CYP2C9 act)
CCOC(=O)N1CCN(C(=O)CSc2nnc(-c3ccc(C)c(C)c3)o2)CC1	none
COc1ccc(OC)c(-n2c(SCC(C)=O)nnc2-c2cccc(S(=O)(=O)N(C)C)c2)c1	none
Cc1ccc(S(=O)(=O)N2CCC(C(=O)Nc3ccc4c(c3)OCO4)CC2)cc1	none
Cc1nn(C)c(C)c1NC(=O)CSc1nc(C2CC2)nc2c1cnn2-c1ccccc1	Measles CPE 62
Cc1nn(C(=O)c2ccco2)c(C)c1CN1C(=O)c2ccccc2C1=O	CYP2C9 inh 96
O=C(Cn1nnc(-c2ccccc2)n1)NCc1cccs1	CYP2C19 inhib 72
COc1ccc(OC)c(S(=O)(=O)N(C)CC(=O)Nc2cc(Cl)ccc2OC)c1	none (no result: CYP2C9 inh, CYP2C19 act, CYP2C19 inhib, CYP2C9 act)
COc1cc2c(=O)n(CCCN3CCOCC3)c(=S)[nH]c2c(OC)c1OC	none
O=C(CCl)Nc1ccccc1Sc1ccccc1	Measles CPE 46, CYP2C19 inhib 64
Cc1cccc(-c2nc(CS(=O)CC(=O)N3CCCCC3)c(C)o2)c1 (configuration not stated)	CYP2C9 inh 70
Cn1c(SCCOc2ccc(Cl)cc2)nnc1-c1ccncc1	CYP2C19 inhib 78
CC1CN(C(=O)c2cccc(C(=O)N3CC(C)OC(C)C3)c2)CC(C)O1 (configuration not stated)	none
CC1CN(c2nc3ccccc3nc2C(C#N)C(=O)NCc2ccc3c(c2)OCO3)CC(C)O1 (configuration not stated)	none
CC(OC(=O)c1ccc(F)cc1)C(=O)Nc1nc(-c2cccc([N+](=O)[O-])c2)cs1 (configuration not stated)	none (no result: CYP2C9 inh, CYP2C19 act, CYP2C19 inhib, CYP2C9 act)
C/C(Cn1nc([N+](=O)[O-])cc1C)=N\NC(=O)c1cccc(Br)c1	CYP2C19 inhib 59
CC1(C)C(c2ccccc2)=[N+]([O-])C2(CCCCC2=O)N1O (configuration not stated)	none (no result: CYP2C9 inh, CYP2C19 act, CYP2C19 inhib, CYP2C9 act)
O=C(Cc1coc2ccc3ccccc3c12)Nc1nccs1	none
O=C(Cn1nnc(-c2ccccc2)n1)Nc1ccccc1N1CCOCC1	CYP2C9 inh 73.7, CYP2C19 inhib 63.4
O=C(Nc1ccccc1)N1CCN(c2ccccn2)CC1	none
CCc1nnc(NS(=O)(=O)c2ccc(NC(=S)NC(=O)/C=C/c3ccc(F)cc3)cc2)s1	none (no result: CYP2C9 inh, CYP2C19 act, CYP2C19 inhib, CYP2C9 act)
CCOC(=O)c1[nH]c2ccc(OC)cc2c1NC(=O)C(C)N1CCC2(CC1)OCCO2 (configuration not stated)	CYP2C9 inh 71, CYP2C19 inhib 70
Cc1cnc(C(=O)OCC(=O)c2csc(N3CCCCC3)n2)cn1	none
COC(=O)CC1SC(=O)NC1=Nc1ccccc1 (configuration not stated)	none
Cc1ccc(CSc2nnc(-c3cccnc3)o2)cc1	CYP2C9 inh 58, CYP2C19 inhib 70
CC(=O)c1ccc(N(C(=O)CS(=O)CC(=O)Nc2ccc(F)cc2)C(C(=O)NC2CCCCC2)c2cccs2)cc1 (configuration not stated)	none (no result: CYP2C9 inh, CYP2C19 act, CYP2C19 inhib, CYP2C9 act)
COC(=O)C1C(=O)c2c([nH]c(C(=O)OCC3CCCO3)c2C)CC1C (configuration not stated)	CYP2C9 inh 54
CC1CCCCN1C(=O)CSc1nc2ccccc2n1CC(=O)N1CCc2ccccc21 (configuration not stated)	CYP2C9 inh 99, CYP2C19 inhib 82
CCN(CC)C(=O)CSc1nc2ccccc2c(=O)n1CC1CCCCC1	none
CCOc1ccc(-c2nnc3ccc(SCc4ccc(C(=O)OC)o4)nn23)cc1	CYP2C9 inh 85.1, CYP2C19 inhib 64.7
Cc1ccc(S(=O)(=O)N2CCCCC2)cc1C(=O)Nc1ncn[nH]1	CYP2C9 act 2
COC(=O)Nc1ccc(S(=O)(=O)N2CCN(c3ccc(F)cc3)CC2)cc1	none
Fc1ccc(C(c2nnnn2Cc2cccs2)N2CCN(C3CCCC3)CC2)cc1 (configuration not stated)	CYP2C19 inhib 80
O=C(Nc1nc(-c2ccc(S(=O)(=O)N3CCCCCC3)cc2)cs1)c1ccccc1	CYP2C9 inh 72
C=C(C)CNC(=S)NNC(=O)c1ccc(Br)cc1	none (no result: CYP2C9 inh, CYP2C19 act, CYP2C19 inhib, CYP2C9 act)
CCOC(=O)Cc1csc(NC(=O)c2ccc(Cl)nc2)n1	none
O=C(CS(=O)(=O)c1ccccc1)Nc1ccc(Br)cn1	none (no result: CYP2C9 inh, CYP2C19 act, CYP2C19 inhib, CYP2C9 act)
O=C(c1ccccc1F)N(Cc1ccc2c(c1)OCO2)Cc1cc2cc3c(cc2n2nnnc12)OCO3	CYP2C9 inh 50.3, CYP2C19 inhib 77.7
CCN(CC)S(=O)(=O)c1cccc(C(=O)Nc2cccnc2)c1	none
CC1CCCC(C)N1C(=O)CSc1nnc(C2CCCCC2)o1 (configuration not stated)	CYP2C19 inhib 59
CCCOC(=O)C1=C(C)NC2=C(C(=O)CCC2)C1c1cc(OC)ccc1OC (configuration not stated)	CYP2C9 inh 78, CYP2C19 inhib 67
CCn1c(COc2cccc(C)c2)nnc1SCC(=O)Nc1cccc(C(=O)OC)c1	CYP2C9 inh 56
O=C(Nc1ccccc1)C1CCN(c2nccs2)CC1	CYP2C19 inhib 85
Cc1cc(Oc2ccc(Br)cc2)nc(SCC(=O)c2ccccc2)n1	none (no result: CYP2C9 inh, CYP2C19 act, CYP2C19 inhib, CYP2C9 act)
CC(C)=CC(=O)Nc1nnc(C(C)C)s1	none
COc1ccc(C(=O)CSc2nc3ccc([N+](=O)[O-])cc3[nH]2)cc1	none (no result: CYP2C9 inh, CYP2C19 act, CYP2C19 inhib, CYP2C9 act)
O=C(CN(C(=O)CNS(=O)(=O)c1ccccc1)c1ccc2c(c1)OCCO2)NCc1ccco1	none
CCN1CCN(Cc2ccc3c(c2)Cc2ccccc2-3)CC1	none (no result: Measles CPE)

Assay outcomes (PubChem)
